# Source: PubChem
# An excerpt weighted towards active compounds, which were near 2.1% of everything screened.
# TPT1 inh = inhibitors of Candida albicans tRNA 2'-phosphotransferase TPT1. recombinant caTPT1, FP RNA substrate dephosphorylation. inhibition, % at 5 µM. 300,000 tested, 0.81% active. AID 1962;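 active = inhibition above the mean of all tested compounds plus 3 SD, set per screening campaign, cut at about 24% in these data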;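 also: plate controls were DMSO alone for no effect and ferristatin control at 100 nM for full effect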
# HNF4A DNA FP = change in binding of human HNF4 alpha to DNA; activity change, % at 10 µM; P41235; HNF4a-FITC DNA binding, fluorescence polarization, 1 h; 360,000 tested, 0.3% active; in the data active = activity change above about 30%, passing the limit was not always enough
# Myeloid diff MLP = promotes myeloid progenitor differentiation; calls only at 10 µM; ER-HoxA9 myeloid progenitors, lysozyme-GFP differentiation, flow cytometry; 360,000 tested, 1% active;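 active = normalized GFP-positive differentiation at or above the plate's own cutoff, the solvent-only control mean plus 3 SD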;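 also: cells exposed to compound for four days before flow analysis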
# Rpn11 inh = blocks the human proteasome subunit Rpn11. human 26S proteasome, Ub4-pepOG fluorescence polarization; 20S core pre-blocked with epoxomicin. inhibition, % at 20 µM. 360,000 tested, 0.59% active;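 active = inhibition at 20 µM, scaled to each plate's controls, above about 33%, limit read from the data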
# Target sequence (O00487 whole entry, looked up): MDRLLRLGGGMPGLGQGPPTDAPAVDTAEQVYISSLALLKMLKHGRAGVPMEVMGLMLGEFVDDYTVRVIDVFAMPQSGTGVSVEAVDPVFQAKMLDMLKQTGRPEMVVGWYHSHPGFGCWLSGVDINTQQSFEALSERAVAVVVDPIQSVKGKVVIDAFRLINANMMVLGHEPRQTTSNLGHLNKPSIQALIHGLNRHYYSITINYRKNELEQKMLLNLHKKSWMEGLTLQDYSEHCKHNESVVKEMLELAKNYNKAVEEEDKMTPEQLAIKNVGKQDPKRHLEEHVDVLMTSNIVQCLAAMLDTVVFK
# TPT1 inh confirm = confirmation of Candida albicans TPT1 inhibitors | shares compounds with TPT1 inh | recombinant caTPT1, fluorescence polarization, RNase T1 coupled | inhibition, % at 5 µM | 2,400 tested, 74% active | AID 2149;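 active = inhibition above the primary screen limit, the mean inhibition of all tested compounds plus 3 SD, cut at about 25% in these data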
# RNase T1 inh = RNase T1 inhibition in TPT1 counter-screen; AID 2153; inhibition, % at 5 µM; shares compounds with TPT1 inh; RNase T1 cleavage, fluorescence polarization, 1536-well; 2,400 tested, 83% active;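 active = inhibition above the solvent-only control well mean plus 3 SD, limit set per screening run, cut at about 23% in these data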;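 also: plate controls were DMSO wells with enzyme for no effect and wells without RNase T1 for full effect; inhibitors block cleavage so intact labeled substrate keeps polarization high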
# Target sequence (P00651 whole entry, looked up): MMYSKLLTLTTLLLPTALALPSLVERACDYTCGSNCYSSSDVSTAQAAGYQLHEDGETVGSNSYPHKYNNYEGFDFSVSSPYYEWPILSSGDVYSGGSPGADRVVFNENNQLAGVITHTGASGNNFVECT
# Rpn11 confirm = confirmation of human proteasome Rpn11 inhibitors | AID 602318 | 1,900 tested, 29% active | shares compounds with Rpn11 inh | inhibition, % at 20 µM | purified human 26S proteasome, Ub4-pepOG fluorescence polarization; proteasome pretreated with epoxomicin
# MMP-2 counter = blocks human MMP-2, flagging nonselective RPN11 hits. shares compounds with Rpn11 inh. recombinant MMP-2, FRET peptide cleavage fluorescence. inhibition, % at 20 µM. 1,900 tested, 4% active. AID 602330;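 also: human MMP-2 activated beforehand with APMA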
# Thrombin inh = counter-screen for RPN11 inhibitors: inhibition of bovine thrombin | bovine thrombin cleavage of Ub4-pepOG, fluorescence polarization | shares compounds with Rpn11 inh | inhibition, % at 20 µM | AID 602333 | 1,900 tested, 13% active;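 active = mean inhibition at least 40% at 20 µM, or signal 3 deviations below plate average, so some actives read negative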;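 also: plate controls were thrombin with DMSO for no effect and buffer wells lacking thrombin for full effect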
# Myeloid diff CP1 = compounds promoting myeloid differentiation. shares compounds with Myeloid diff MLP. ER-HoxA9 myeloid progenitors, GFP/Mac1 double-positive flow. calls only. 2,300 tested, 2% active;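 active = share of green or green-and-red cells above 9 and 9% in run 1 or 4 and 3% in run 2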
# GFP autofluor = counter-screen for myeloid differentiation promoters: compound fluorescence. shares compounds with Myeloid diff MLP. ER-HoxA9 myeloid progenitors, no estrogen, GFP autofluorescence flow cytometry; vehicle wells 0%, positive control 100%. fluorescence response, % (test concentration not listed). 2,300 tested, 7.4% active. AID 651707;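 active = over 5% cells positive for green fluorescent reporter, or over 2% positive for both it and APC stain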;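 also: range taken on the double positive population between DMSO and positive control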
# HNF4A confirm = change in binding of human HNF4 alpha to DNA, retest; shares compounds with HNF4A DNA FP; HNF4A-FITC DNA binding, fluorescence polarization, 1 h; activity change, % at 12.5 µM; 210 tested, 99% active; AID 1224897; call rule not given here
# * hit, by the source's call; i = inactive; . = no result given; + = active, no number. Rule as the data show it, unless noted: active = inhibition above about 40%; inactive = the rest.
SMILES,TPT1 inh,HNF4A DNA FP,Myeloid diff MLP,Rpn11 inh,TPT1 inh confirm,RNase T1 inh,HNF4A confirm,others
C=CCNc1sc(C(=O)c2ccc(Br)s2)c(N)c1C#N,28*,55*,i,.,38*,49*,51*,
N#C/C(=C\c1ccc(-c2ccccc2C(=O)O)o1)c1nc2ccccc2[nH]1,95*,44*,i,.,117*,121*,91*,
O=C(C1COc2ccccc2O1)N1CCc2ccccc2C1 (stereo not given),-1,0,i,0,.,.,.,
N#CCC(=O)N/N=C/c1ccc(N2N=C(c3ccccc3)CC2c2ccccc2)cc1 (stereo not given),51*,50*,+,.,67*,78*,35*,
O=c1c2ccccc2c(/C=N/c2nnc(Cc3ccccc3)s2)c(O)n1-c1ccc(Cl)cn1,25*,86*,i,.,154*,146*,95*,
CCOC(=O)/C(C#N)=C/C=C1\C=Cc2ccccc2N1CC,79*,94*,+,.,83*,93*,101*,
O=C(CCC(=O)N(CC(=O)NC1CCCCC1)c1ccc2c(c1)OCO2)Nc1ccccn1,-2,0,i,0,.,.,.,Myeloid diff CP1=i;GFP autofluor=0
Cc1cc(C)n2nc(C(=O)OCC(=O)Nc3ccc(C)c(F)c3)nc2n1,.,2,i,-3,.,.,.,Myeloid diff CP1=i;GFP autofluor=0
CCOc1ccc(S(=O)(=O)Nc2ccccc2C(=O)N(C)C2CCN(C)CC2)cc1,.,4,i,-4,.,.,.,Myeloid diff CP1=i;GFP autofluor=0
N#CCc1nc2ccc(S(=O)(=O)N3CCOCC3)cc2s1,85*,52*,+,.,62*,76*,54*,
O=C(Nc1nc(-c2ccc(Cl)cc2)cs1)C1=COCCO1,3,0,i,1,.,.,.,Myeloid diff CP1=i;GFP autofluor=0
O=C(NC1CCCCCCC1)C1CCN(c2nc3ccccc3o2)CC1,2,-1,i,1,.,.,.,Myeloid diff CP1=i;GFP autofluor=1
CCN(CC)C(=O)CSC(Nc1ccc(F)cc1)=C(C#N)C#N,40*,37*,i,.,41*,52*,62*,
COc1ccccc1NC(=O)Nc1sccc1-c1nc2ccccc2s1,33*,16,+,36,34*,49*,.,Myeloid diff CP1=i;GFP autofluor=0
Cc1cccc(-c2noc(CNC(=O)c3ccoc3C)n2)c1,34*,50*,+,.,65*,74*,32*,
COc1cc([C@@H]2[C@H]3CNCC=C3C(C#N)=C(N)C2(C#N)C#N)ccc1OC(C)C,34*,48*,+,.,24*,36*,56*,
CCOC(=O)C1=C(C)NC(=O)NC1c1ccc(N2CCC(c3ccccc3)=N2)cc1 (stereo not given),53*,55*,+,.,77*,87*,62*,
COc1ccc(O)c(C(=O)c2coc(=N)c(C(=O)Nc3ccc(SC(F)F)cc3)c2)c1,63*,44*,i,.,75*,78*,65*,
CCCCC(=O)N/N=C/c1ccc(-c2ccc([N+](=O)[O-])cc2)o1,13,3,i,13,.,.,.,
N#Cc1c(Nc2cccc(F)c2)sc2c(O)cc(=O)[nH]c12,51*,44*,i,.,29*,40*,52*,
Nc1ccc(C(=O)N/N=C/c2ccc(N3CCOCC3)s2)cc1,.,3,i,6,.,.,.,
